G9a block – qHTS Assay for Inhibitors of Histone Lysine Methyltransferase G9a; 350,000 tested, 8.8% active; AID 504332, 2011; G9a H3K9 monomethylation, AlphaScreen, 2 h; Potency, µM (highest dose often 102 µM), without a hit: top-dose activity, negative = inhibition, actives largely listed as inhibitors; note: potency is the fitted concentration of half-maximal effect; % is set by controls: 0 for no effect and ±100 for the full control effect; nearly all actives have a fitted effect of over 75% in size
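Quantitative HTS format: methyltransferase activity on a biotin-tagged H3K9 peptide is measured by AlphaScreen, using a rabbit anti-monomethyl-H3K9 antibody with streptavidin donor and anti-IgG acceptor beads. Final levels are 20 nM enzyme, 500 nM peptide, 20 uM SAM; 2 h RT.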
Sfp PPTase inh – qHTS Assay for Inhibitors of Bacillus subtilis Sfp phosphopantetheinyl transferase (PPTase); 4'-phosphopantetheinyl transferase ffp (Bacillus subtilis), Q9F4F7; Biochemical Sfp PPTase activity, qHTS; 310,000 tested, 3.5% active; AID 1490, 2009; Potency, µM, for inactives: largest response in the series, negative = inhibition, usual class: inhibitors;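 note: the enzyme is Sfp with the accession as filed and its product quenches rhodamine fluorescence; potency is the fitted concentration of half-maximal effect; 0% = enzyme reaction without inhibitor and -100% = no enzyme wells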
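Step 1, compound plus 15 nM Sfp-PPTase, 15 min, room temperature. Step 2, add rhodamine-CoA (5 uM) and BHQ-2-YbbR (12.5 uM). Step 3, read 525/598 nm fluorescence at 0 and 30 min.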
ALDH1A1 inh – qHTS Assay for Inhibitors of Aldehyde Dehydrogenase 1 (ALDH1A1); Potency, µM (doses to about 75.3 µM), inactives show at the top dose activity, negative = inhibition, hits mostly inhibitors; 220,000 tested, 7.3% active; Purified ALDH1A1, NADH fluorescence, propionaldehyde substrate; Aldehyde dehydrogenase 1A1 (Homo sapiens), P00352; active = well fitted inhibition curve with a large enough effect, not every such curve was filed as active; inconclusive = small, poorly fitted or top-dose-only effect, or another doubt; inactive = no such curve, though single readings can be large or run the other way;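 note: potency is the fitted concentration of half-maximal effect; plate controls were no enzyme wells and a reference inhibitor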
Target sequence (P00352 whole entry, looked up): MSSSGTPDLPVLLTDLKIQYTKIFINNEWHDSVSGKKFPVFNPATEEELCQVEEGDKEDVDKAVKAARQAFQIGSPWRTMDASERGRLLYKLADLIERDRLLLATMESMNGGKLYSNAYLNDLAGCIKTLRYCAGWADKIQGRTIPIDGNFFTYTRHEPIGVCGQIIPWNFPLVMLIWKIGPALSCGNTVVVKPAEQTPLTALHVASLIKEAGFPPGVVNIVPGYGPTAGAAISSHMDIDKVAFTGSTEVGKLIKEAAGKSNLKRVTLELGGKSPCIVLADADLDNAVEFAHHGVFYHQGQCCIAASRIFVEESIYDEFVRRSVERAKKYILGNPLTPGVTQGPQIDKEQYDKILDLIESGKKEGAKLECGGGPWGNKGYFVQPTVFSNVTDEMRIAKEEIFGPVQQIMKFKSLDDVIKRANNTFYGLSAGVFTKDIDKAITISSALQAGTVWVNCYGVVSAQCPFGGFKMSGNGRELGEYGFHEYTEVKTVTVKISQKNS
miR-21 reporter – qHTS Assay for Modulators of miRNAs and/orActivators of miR-21 | Potency, µM (series often up to 38.3 µM), for the others: at the highest dose activity change, positive = activation, hits mostly activators | HeLa miR-21 FLuc reporter, luciferase, 48 h | 340,000 tested, under 10 active;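 note: % of control where 0% means no effect; miR-21 action dims this reporter so a rising signal means less miR-21 action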
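Compounds were titrated across several concentrations (up to approximately 40 uM) and incubated 48 hours with HeLa miR-21-FLuc reporter cells (miR-21 target sequence downstream of FLuc, endogenous miR-21). Readout was firefly luciferase luminescence after lytic detection reagent.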
JMJD2E inh – qHTS Assay for Inhibitors of Human Jumonji Domain Containing 2E (JMJD2E); 230,000 tested, 1.6% active; AID 2147, 2009; Lysine-specific demethylase 4E (Homo sapiens), B2RXH2; JMJD2E catalytic domain, FDH-coupled NADH fluorescence (FDH is formaldehyde dehydrogenase); Potency, µM (doses to about 57.1 µM), for the others: top-dose activity change, negative = inhibition, hits mostly inhibitors; active = well fitted inhibition curve with a large enough effect, not every such curve was filed as active; inconclusive = small, poorly fitted or top-dose-only effect, or another doubt; inactive = no such curve, though single readings can be large or run the other way;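 note: potency is the fitted concentration of half-maximal effect; 0% = wells with enzyme and -100% = buffer wells without enzyme; nearly all actives have a fitted effect of over 50% in size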
Target sequence (B2RXH2 1-337 limits assumed): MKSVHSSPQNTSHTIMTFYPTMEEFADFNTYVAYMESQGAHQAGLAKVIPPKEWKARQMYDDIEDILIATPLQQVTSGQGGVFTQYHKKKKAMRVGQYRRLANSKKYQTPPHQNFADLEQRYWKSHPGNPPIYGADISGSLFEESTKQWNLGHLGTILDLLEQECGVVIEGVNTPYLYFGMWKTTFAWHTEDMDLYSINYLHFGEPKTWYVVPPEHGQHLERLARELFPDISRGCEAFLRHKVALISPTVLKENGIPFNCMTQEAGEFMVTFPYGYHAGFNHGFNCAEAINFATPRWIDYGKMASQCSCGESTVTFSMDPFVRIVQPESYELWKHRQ
Lamin A splicing – qHTS Assay for Modulators of Lamin A Splicing; Potency, µM (doses to about 46.1 µM), for the others: top-dose ratio change, negative = inhibition, actives largely listed as inhibitors; HeLa LMNA splicing GFP/RFP minigene ratio, 48 h; 200,000 tested, 0.01% active; AID 1487, 2009; active = well fitted inhibition curve with a large enough effect in the signal ratio, with a control signal flat, not every such curve was filed as active; inconclusive = small, poorly fitted or top-dose-only effect, or effect the other way, or a change in a side signal; the % refers to the signal ratio; note: potency is the fitted concentration of half-maximal effect; % is set by controls: 0 for no effect and ±100 for the full control effect
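S3 HeLa cells stably expressing lamin A-EGFP splicing minigene plus DsRed2, 600 cells/well, 48 h compound exposure at 37C. Laser-scanning cytometry; analysed as GFP (500-530 nm)/RFP (575-640 nm) total intensity ratio; 0.5% DMSO vehicle.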
Starred values were filed as active, the others as inactive; ? = inconclusive; nt = no result shown; ! = not active in a repeat; [ ] = remark or other dose. Rows were chosen to be rich in hits. Some 13% of all compounds tested hit in one or more screens of this group. Unless noted, calls come from the whole dose curve; as a rule, active = well fitted curve in the direction sought with a large enough effect; inconclusive = small, poorly fitted or top-dose-only effect, or another doubt; inactive = no such curve, though single readings can be large; an effect the other way counts as inactive or inconclusive.

SMILES | G9a block | Sfp PPTase inh | ALDH1A1 inh | miR-21 reporter | JMJD2E inh | Lamin A splicing
CCOC(=O)c1[nH]cnc1C(=O)Nc1ccc(F)cc1 | 45µM* | 17% | -10% | -1% | 7% | ?
COc1ccc(C(=O)Nc2ccc(N3CCOCC3)cc2)cc1OC | 4%[59 µM] | 7% | ? | -42% | 2% | 7%
C1CCc2c(nnc3c2-c2nonc2CC3)C1 | 32µM* | -4% | ? | -3% | -7% | 4%
Cc1ccc(NC(=O)CN2C(=O)COc3ccc(S(=O)(=O)N4CCOCC4)cc32)c(Cl)c1 | 1%[59 µM] | nt | nt | -4% | nt | nt
Cc1cc(C)cc(NC(=O)CN(C)S(=O)(=O)c2ccc3[nH]c4c(c3c2)CCCC4)c1 | ? | nt | nt | 18% | nt | ?
CCOC(=O)C1CCN(CC(=O)c2ccc(O)c(C)c2O)CC1 | ? | 6% | nt | 6% | nt | nt
CC(C)C[C@@H](CC(=O)N[C@@H](CCCN)CC(=O)N[C@@H]1CCNC[C@H]1C(=O)N[C@H](CC(=O)N[C@@H](CCC(=O)O)CC(=O)O)CC(C)C)NC(=O)[C@@H]1CCCC[C@H]1N | nt | -1% | ? | nt | -13% | nt
CC(=O)Oc1ccc2occ(C(=O)c3cccs3)c2c1 | -9%[59 µM] | -1% | 2% | -38% | -5% | -1%
O=C(/C=C/c1ccc(O)cc1)c1ccccc1 | nt | -6% | nt | -43% | -11% | nt
Cc1nonc1C(=O)N/N=C/c1ccc(O)c(O)c1 | 45µM* | -6% | -9% | -59% | -1% | -11%
COc1ccc(NC(=O)N2CC3(CCN(C(=O)c4ccco4)CC3)C2)cc1 | 8%[12.7 µM] | 4% | 16µM* | nt | nt | nt
COc1ccc(N2CCN(CCC3Oc4cc([N+](=O)[O-])ccc4NC3=O)CC2)cc1 (stereo not drawn) | 18µM* | 9% | -8% | 5% | 5% | nt
O=C(CSc1ccccc1C(=O)NCc1ccccc1)NC12CC3CC(CC(C3)C1)C2 | 10µM* | 9% | -10% | 1% | -13% | -6%
c1ccc(CN2CCN(c3nc(NCc4ccco4)c4ccccc4n3)CC2)cc1 | ? | 45µM* | ? | 30% | ? | ?
CCOC(=O)/C(C#N)=C/c1c(N2CCN(c3ccc(OC)cc3)CC2)nc2c(C)cccn2c1=O | 8.9µM* | 2% | nt | 0% | nt | nt
Cc1ccccc1Cn1cnc2nc3c(cc2c1=O)CC(C)CC3 (stereo not drawn) | 4%[59 µM] | nt | nt | -26% | nt | 7%[46 µM]
O=C1C=CC2=C3c4cc(O)c(O)cc4CC3(O)COC2=C1O (stereo not drawn) | nt | 14µM* | ? | nt | 2µM* | -10%
CCOc1cccc(C(=O)c2ccc(O)c(O)c2O)c1 | ? | -79% | 1.6µM* | nt | 10µM* | nt
CN(C)CCCN1c2ccccc2Sc2ccc(Cl)cc21 | 71µM*! | 79µM*! | 0% | 23% | -16% | ?
CCCOc1ccc(/C=C/C(=O)Nc2sc(C)c(C)c2C(=O)OCC)cc1OC | 3.2µM* | nt | nt | 1% | nt | nt
Cc1nc2ncnn2c(C)c1CCC(=O)N1CCc2ccccc2C1 | -21% | 17% | 2.2µM* | -8% | 7% | ?
COC(=O)[C@@]1(Cc2ccc(OC)cc2)[C@H]2c3cc(C(=O)N4CCCC4)n(CCc4c[nH]c5ccc(O)cc45)c3C[C@H]2CN1C(=O)c1ccccc1 | 50µM* | 1% | ? | -11% | ? | 5%
CCC(=O)Nc1cccc(-c2csc(-c3ccccc3)n2)c1 | -10%[2.33 µM] | -8% | ? | -52% | -3% | ?
CCn1c(COc2ccccc2)nnc1SCc1ccc(C#N)cc1 | 0%[59 µM] | 12% | -3% | -5% | -3% | 5%
Cc1ccc(S(=O)(=O)CCC(=O)Nc2sccc2C#N)cc1 | 25µM* | nt | nt | nt | nt | nt
SMILES | G9a block | Sfp PPTase inh | ALDH1A1 inh | miR-21 reporter | JMJD2E inh | Lamin A splicing
O=C(Nc1ccccc1)c1nc[nH]c1C(=O)O | 0.79µM* | nt | nt | -1% | nt | nt
O=C(O)CC(NC(=O)C1c2ccccc2Oc2ccccc21)c1ccc(Cl)cc1 (stereo not drawn) | 11µM* | -4% | -3% | -5% | -7% | -9%
Cc1ccc(C)c(CSc2ncccc2C(=O)O)c1 | 50µM* | -1% | -1% | -11% | ? | 0%
Clc1ccc2c(N3CCCC3)ccnc2c1 | -31%[59 µM] | 12% | 9% | 4% | -3% | 8%
COc1cc(C(C)=O)ccc1Oc1cc(NN2CCCCC2)c([N+](=O)[O-])cc1[N+](=O)[O-] | 28µM* | 15% | nt | 0% | nt | nt
COc1cccc(OCc2cc(C(=O)N(Cc3ccccc3)CC3CC3)no2)c1 | 184%[59 µM] | 9% | nt | 2% | nt | nt
O=C(CNc1ccc(Cl)cc1)NNC(=S)NCc1ccccc1 | 50µM* | 5% | ? | 10% | 6% | ?
COc1cccc(C2C3=C(CCCC3=O)Nc3[nH]n(-c4ccccc4)c(=O)c32)c1 (stereo not drawn) | ? | 18% | 6% | 3% | 3% | -4%[46 µM]
NS(=O)(=O)c1ccc(N2CCCC2=O)c([N+](=O)[O-])c1 | ? | 18% | -15% | -3% | ? | -1%[46 µM]
CCC(NC(=O)CCCc1ccccc1)c1ccccc1 (stereo not drawn) | -3%[59 µM] | 13% | -4% | -10% | 0% | -2%
Cc1nn(CC(=O)Nc2ccccc2C(F)(F)F)c(=O)c2cccn12 | 3.2µM*! | 13% | nt | 4% | nt | nt
Cc1ccc(C)n1-c1sccc1C(=O)O | 13µM* | 50µM* | -14% | 0% | 4% | 19%
CC1C(=O)N2CCCc3cc(NC(=O)COc4ccc(Cl)cc4)cc1c32 (stereo not drawn) | 50µM* | nt | nt | nt | nt | nt
C[n+]1ccccc1/C=C/c1c(F)cccc1F | 25µM* | -62% | nt | -2% | nt | nt
CCc1cccc(NC(=O)CCn2c(=O)c3cccn3c3cccnc32)c1 | -6%[59 µM] | nt | nt | -1% | nt | nt
CCn1c(CNC(=O)c2cccs2)n[nH]c1=S | ? | -3% | ? | 0% | ? | 8%
Cc1ccc(C(=O)/C=C/C(=O)c2ccc(C)cc2)cc1 | 1.6µM* | 3.2µM* | 0.89µM* | 0% | -10% | ?
CCOC(=O)C1=C(C)NC(=S)N(C(C)=O)C1c1ccccc1 (stereo not drawn) | -2%[59 µM] | 1% | 25µM* | 9% | -3% | -12%
C=CCSc1nc2sc3c(c2c(=O)[nH]1)CCC3 | 6%[59 µM] | 2% | 0% | 0% | 4% | ?
Oc1ccc(/C=N/Nc2cc(N3CCOCC3)nc(N3CCOCC3)n2)cc1O | ? | 79µM* | -8% | -12% | 28µM* | -15%
Cc1ccc(C)c(NC(=O)c2cnc3n(c2=O)CCS3)c1 | 56µM* | -3% | 12% | -24% | ? | nt
CCCCn1nc(NC(=O)c2cccc(Cl)c2)c2cc3ccc(C)cc3nc21 | 1%[59 µM] | nt | nt | 4% | nt | nt
CCOc1ccc(CNC(=O)c2cc3cc(S(=O)(=O)N4CCCCC4)ccc3n2C)cc1 | 2%[59 µM] | nt | nt | 22% | nt | ?
CN1CCc2c(sc(NC(=O)c3ccco3)c2C(N)=O)C1 | nt | -3% | nt | -21% | nt | nt
CC(C)NC(=O)c1ccc(Cn2c(=O)c3cccn3c3cccnc32)cc1 | 7%[59 µM] | nt | nt | -10% | nt | nt
